Experimental findings from PubChem BioAssay (NCI) are described below.

SMILES strings stand for the structures. Compounds without any hit were thinned out: in the full panel of roughly 83,000, 20% have a hit.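 In brief: 96-well plates, 48 h treatment, single concentration, percent growth endpoint.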 A number with no mark means an inactive call. Activity calls are given as the source filed them. Rule for the calls: active = growth percent below 10; inactive = the rest.

The first test deals with IGROV1 ovarian. The test can be described thus: NCI-60 one-dose screen, 48 h (100 = growth as untreated, 0 = no growth, -100 = all killed). As to conditions: 10 µM unless noted.
As for `CCCCCCCCc1ccc(C(=O)Nc2ccc(C)cc2C(=O)O)cc1C`, the growth was 98.2%.

For `C#CCOc1cc(N(CC)CC)ccc1C(C(=O)NC(C)(C)C)N(C(=O)C1CCc2cc(F)ccc2O1)c1ccc(F)c(Cl)c1` (configuration not stated), the growth is 70.5%. On to `CCOC(=O)C1=C(N)N(c2ccccc2)C2=C(C(=O)CC(C)(C)C2)C1c1ccc([N+](=O)[O-])cc1` (configuration not stated), for which the growth is 108%. Same read-out and setting: to `C=C1CC[C@@H]2[C@]3(C)COC(c4ccccc4)O[C@@H]3CC[C@@]2(C)[C@@H]1C/C=C1/C(=O)OCC1OC(C)=O` (some centres not stated) belongs -51.3% (active); to `C#C[C@]1(O)CC[C@H]2[C@@H]3CC=C4c5sc(-c6ccc([N+](=O)[O-])cc6)nc5CC[C@]4(C)[C@H]3CC[C@@]21C`, 26.4%.

Regarding `CN1CCN(/C(=N\c2sc(-c3ccccc3)nc2-c2ccccc2)c2ccccc2)CC1`, the growth was 82.5%. The same measure, in the same setting: then `N=C1N=C(SCc2nc3ccccc3[nH]2)NC(=O)/C1=C/c1ccc(Cl)cc1`, with 110%; and `C/C(=N\N=C1/C(=O)Nc2ccc(Cl)cc21)c1ccc2c(c1)Nc1ccccc1S2`, with -8.9% (active); and `Cc1cccc(NC(=O)CN2CCN(c3ncnc4c3cnn4-c3ccccc3)CC2)c1`, with 83.9%.

Turning to `CN(C)CCOc1ccc(C(=O)C2[C@H](c3ccc(Cl)cc3)[C@@H](c3ccccc3)NC23C(=O)Nc2ccccc23)cc1` (some centres not stated), the growth is 80.2%.

As to `COc1ccc2[nH]cc(-c3nnc(N)nc3-c3cn(C)c4ncc(Br)cc34)c2c1`, the growth is 58.4%.

A further test relates to OVCAR-3 ovarian. The test is described as above. Particulars: 10 µM unless noted.
Regarding `COc1c(F)ccc(C(=O)Nc2ccc3nc(NC(=O)C4CCCN(S(=O)(=O)C5CC5)C4)sc3c2)c1F` (configuration not stated), the growth is 66.5%. Still for that read-out and setting: to `CCOC(=O)C1=C(N)N(c2ccccc2)C2=C(C(=O)CC(C)(C)C2)C1c1ccc(N2CCOCC2)cc1` (configuration not stated) belongs 113%; to `OCC1(CCCc2ccccc2)CCCN(c2nccc3ccccc23)C1` (configuration not stated), 45.6%; to `COc1ccc(/C=N/NC(=O)Cn2nc(Cc3ccc(OC)cc3)c3onc(C)c3c2=O)cc1`, 50.8%. Consider `O=[N+]([O-])c1ccc(/C=C/c2nc3ccccc3n3c(=S)[nH]nc23)cc1`, for which the growth is 69.9%.

For the compound `COC(=O)/C=C/c1cccc2c1C(=O)NC(C)(c1cc3ccccc3oc1=O)N2` (configuration not stated), the growth is 74.1%. With `CCN(CC)c1ccc(/C=N/Nc2nc(-c3ccc(Br)cc3)cs2)c(O)c1`, the growth was 61.3%. On the same count and under the same terms, to `O=C(c1ccccc1)C(c1c[nH]c2ccccc12)c1c[nH]c2ccccc12` belongs 57.9%; to `CC1(C)CC[C@]2(C(=O)Nc3ccc(Br)cc3)CC[C@]3(C)C(=CCC4[C@@]5(C)C[C@@H](O)[C@H](O)[C@@](C)(CO)C5CC[C@]43C)C2C1` (some centres not stated), -4.06% (active). Regarding `CC(/C=C1\SC(=S)N(CCCC(=O)NC(CC(C)C)C(=O)O)C1=O)=C\c1ccccc1` (configuration not stated), the growth was 91.3%. In the case of `Cn1cc(-c2cc(N)n3nc(-c4cn(C)c5ccccc45)cc3n2)c2cc(Br)ccc21`, the growth is -46.3% (active). Still for that read-out and setting: then `Cc1ccc(NCC(=O)Cn2cc(COc3ccc(C=Nc4cnc5ccccc5c4)cc3)nn2)cc1`, with 139%.

In the case of `Cc1ccc([C@H]2C(C(=O)c3ccc(Cl)cc3)C3(N[C@@H]2c2ccccc2)C(=O)Nc2ccc(Cl)cc23)cc1` (some centres not stated), the growth is 45.8%. The same measure, in the same setting: then `Cc1cc2nc3c4ccccc4n(CCNCCN(C)C)c3nc2cc1C`, with 40.5%. On to `Cc1ccccc1[C@H]1C(C(=O)c2ccc(Cl)cc2)C2(N[C@@H]1c1ccccc1)C(=O)Nc1ccc(Br)cc12` (some centres not stated), for which the growth was -30.7% (active). Same read-out and setting: to `CC(C)c1sc(NC(=O)c2cc(NC(=O)c3cc(NC(=O)c4cscn4)cn3C)cn2C)nc1C(=O)NCCCN(C)C` belongs 3.57% (active).

For `CC(=O)OC[C@@]1(C)C2CC[C@]3(C)C(CC=C4C5CC(C)(C)CC[C@]5(C(=O)Nc5ccc(C)cc5)CC[C@]43C)[C@@]2(C)C[C@@H](OC(C)=O)[C@@H]1OC(C)=O` (some centres not stated), the growth was 48.9%. In the case of `O=C1CC(Sc2n[nH]c(-c3ccncc3)n2)C(=O)N1c1ccc(Br)cc1` (configuration not stated), the growth is 114%. For the compound `COc1cc2c3c(n(CCCN4CCC[C@@H]4CO)c(=O)c2cc1OC)-c1cc2c(cc1C3=O)OCO2`, the growth is -94.4% (active). Same read-out and setting: then `C=C1CCC2C3(C)COC(c4ccc(F)cc4)OC3CCC2(C)C1C/C=C1/C(=O)OCC1O` (configuration not stated), with -82% (active); and `Cc1sc(C(NC(=O)OCCn2c([N+](=O)[O-])cnc2C)C(F)(F)Cl)nc1-c1ccc(OC(F)(F)F)cc1` (configuration not stated), with -59.6% (active).
